# From PubChem BioAssay AID1259374 (The Scripps Research Institute Molecular Screening Center, 2018)
# About 5,900 (0.91%) of roughly 650,000 compounds were called active. For the sample, actives were picked, then their nearest neighbours and some compounds at random. Values without a mark were called inactive. Rule as the data show it: active = inhibition above about 50%; inactive = the rest.
# Molecular target: Microphthalmia-associated transcription factor (Homo sapiens) (UniProt O75030)
# Test: MITF inhibitors, primary screen, biochemical, AlphaScreen, human (AID 1259374);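 also: 0% = vehicle wells with protein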
# Conditions: AlphaScreen MITF homodimerization, bead proximity signal; at 2.6 µM; active compounds read high
# Sequence of Microphthalmia-associated transcription factor (Homo sapiens) (O75030 whole entry, looked up): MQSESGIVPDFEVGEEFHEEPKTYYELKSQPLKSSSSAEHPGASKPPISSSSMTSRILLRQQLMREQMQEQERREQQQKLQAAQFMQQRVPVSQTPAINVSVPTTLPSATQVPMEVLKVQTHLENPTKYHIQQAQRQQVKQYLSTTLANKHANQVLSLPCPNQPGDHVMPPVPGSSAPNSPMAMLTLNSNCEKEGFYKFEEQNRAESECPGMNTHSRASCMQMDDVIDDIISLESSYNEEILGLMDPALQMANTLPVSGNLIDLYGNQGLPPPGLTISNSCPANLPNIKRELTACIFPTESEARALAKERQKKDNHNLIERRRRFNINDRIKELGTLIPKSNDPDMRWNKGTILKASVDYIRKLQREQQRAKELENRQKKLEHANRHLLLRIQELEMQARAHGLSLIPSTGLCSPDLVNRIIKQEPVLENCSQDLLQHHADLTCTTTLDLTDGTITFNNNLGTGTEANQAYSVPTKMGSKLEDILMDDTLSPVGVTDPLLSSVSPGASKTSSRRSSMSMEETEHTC
row,Compound,inhibition
1,OC1CCCN(Cc2ccc3c(c2)OCO3)C1 (stereo unspecified),6.89%
2,O=C(COc1ccc([N+](=O)[O-])cc1)Nc1ccc(Cl)cc1,12.6%
3,COc1ccc(OCCSc2nnc3nc(C)cc(C)n23)cc1,7.82%
4,CCCCc1ccc(Nc2nc3ccccc3nc2NS(=O)(=O)c2ccc(Cl)cc2)cc1,1.24%
5,O=C1NC(=S)N(c2ccccc2)C(=O)/C1=C/c1ccc(I)o1,59.5% (active)
6,COc1ccc(CN2CCN(Cc3cccc(Br)c3)CC2)c(OC)c1,72.2% (active)
7,CC(=O)Nc1ccc(C(=O)N/N=C/c2cccc(C)n2)cc1,9.97%
8,Cc1nc2ccccn2c1/C(O)=C1\C(=O)C(=O)N(Cc2ccccc2)C1c1cccnc1 (stereo unspecified),66.2% (active)
9,CCOc1cccc(CN2CCCCC2)c1O,12.8%
10,CCc1ccc(NC(=O)C(=O)NCCCN2CCOCC2)cc1,12.7%
11,CN1CCN(S(=O)(=O)c2ccc(F)c(Cl)c2)CC1,19.5%
12,O=S(=O)(c1ccc(F)cc1)N1CCN(Cc2ccccc2C(F)(F)F)CC1,59.6% (active)
13,O=C(CN1CCN(CC(=O)c2ccco2)CC1)Nc1ccc(Cl)c(Cl)c1,65.2% (active)
14,CC(C)N1CCC(N2CCN(Cc3cc(F)ccc3F)CC2CCO)CC1 (stereo unspecified),5.34%
15,COc1ccccc1N1CCN(C2CCN(Cc3ccccc3[N+](=O)[O-])CC2)CC1,-2.11%
16,COc1ccc(C(=O)CCNC(Cc2cnc[nH]2)C(=O)O)cc1 (stereo unspecified),34.2%
17,CCOc1cccc(C(=O)Nc2ccc3oc(-c4ccc(Cl)c(Cl)c4)nc3c2)c1,4.15%
18,CCc1ccc(NC(=O)CS(=O)CC(=O)N2CCN(c3ccccc3F)CC2)cc1 (stereo unspecified),-10.3%
19,CCSc1ccccc1C(=O)N1CCN(c2ccc(-c3ccccn3)nn2)CC1,121% (active)
20,O=C(Nc1ccc(Cl)c(Cl)c1)C1C2C=CC3(O2)C1C(=O)N(Cc1cccs1)C3C(=O)NC1CCCCC1 (stereo unspecified),6.14%
21,O=C1OC(c2ccccc2Cl)=N/C1=C\c1ccccc1[N+](=O)[O-],-1.22%
22,NC(=O)c1c(NC(=O)CCC(=O)OCC(=O)Nc2ccccc2Cl)sc2c1CCC2,-2.18%
23,c1nc(SCc2ccc3c(c2)OCO3)c2[nH]cnc2n1,5.04%

row,Compound,inhibition
1,CCCCCOc1ccc(OC(=O)c2ccc(-c3ccc(CCC)cn3)cc2)cc1,57.3% (active)
2,O=C(NCCc1ccccc1)c1ccc(Cn2c(=S)[nH]c3cc4c(cc3c2=O)OCO4)cc1,13.8%
3,CS(=O)(=O)N1CCC(c2nc3c(nnn3Cc3cccc(Cl)c3)c(=O)[nH]2)CC1,9.95%
4,Cc1ccc(-c2noc(CN(C(C)C)S(=O)(=O)c3ccc(F)cc3)n2)cc1,-1.65%
5,COc1ccc(CN2CCN(Cc3ccccc3OC)CC2)cc1Br,77.2% (active)
6,CC(C)n1c(N2CCOCC2)nc2c(Nc3ccc(Oc4ccccc4)cc3)ncnc21,9.27%
7,COc1ccc2[nH]c3c(c2c1)CCOC31CCN(C(=O)CC2(CC(=O)O)CCCC2)CC1,-10.7%
8,Cc1ccc(C(C)C)c(OCCN2CCNCC2)c1,74.9% (active)
9,CSc1ccccc1C(=O)NCc1c(C)ncc2c1CCN(C(=O)c1cc(C)oc1C)C2,12.3%
10,COC(=O)c1ccccc1NC(=O)CC1Nc2cc(C)c(C)cc2NC1=O (stereo unspecified),6.95%
11,Cc1ccc(C2=NN3C(=N)/C(=C/c4ccco4)C(=O)N=C3S2)cc1,-3.9%
12,C=CCc1cc(C)ccc1OCCCn1ccnc1,64.5% (active)
13,CCCCC(=O)NC(c1ccc(OC)cc1)c1cc([N+](=O)[O-])c2cccnc2c1O (stereo unspecified),18.8%
14,CC(C)(CO)NC(=O)CCC1(Cc2ccc3ccccc3c2)CCC(=O)N1 (stereo unspecified),5.16%
15,Cc1ccc(/C=C2\N=C(c3cccc(I)c3)OC2=O)cc1,12.7%
16,Cc1cc2c(cc3c(=O)n(CC(=O)N4CCCCCC4)nc(C)n32)s1,19.7%
17,COc1cc(CN2CCN(C3CCCC3)C(CCO)C2)cc(OC)c1OC (stereo unspecified),-4.18%
18,Cc1ccn2cc(-c3ccc(NS(=O)(=O)c4ccc(I)cc4)cc3)nc2n1,-8%
19,O=C(N/N=C/c1cc(Br)ccc1O)c1ccc(=O)[nH]n1,80.2% (active)
20,O=c1[nH]nc(SCc2ccc(Cl)cc2)c(=O)[nH]1,4.19%
21,N#Cc1cc2cc3c(cc2nc1SCC(=O)Nc1nccs1)OCO3,5.9%
22,O=C(Nc1ccc2c(c1)OCO2)C(c1ccccc1)N1CCC(Cc2ccccc2)CC1 (stereo unspecified),-8.34%
23,Cc1nc(CSc2ccc(-c3ccco3)nn2)cs1,5.98%

row,Compound,inhibition
1,Cc1c(C(=O)C(=O)N2CCCC2)c2ccccc2n1C,-1.62%
2,CCCCSc1nnc(CNC(=O)Cc2ccccc2)n1-c1ccc(Cl)c(Cl)c1,15.1%
3,CN1CCN(CCC(=O)N/N=C/c2ccsc2)CC1,53.5% (active)
4,CCOc1cc(CN2CCN(C(=O)c3ccccc3F)CC2)ccc1OC,34.4%
5,CCC(C)NCCOCCOc1ccc(Br)cc1C (stereo unspecified),28.4%
6,O=C(CSc1ccc2nc(-c3ccccc3)cn2n1)Nc1cccc2ccccc12,-15.1%
7,Cn1c(N)c(C(=O)CSc2ncnc3nc[nH]c23)c(=O)n(C)c1=O,10.9%
8,O=S(=O)(c1ccc(-c2csc(N3N=C(c4cccs4)CC3c3ccc(F)cc3)n2)cc1)N1CCCCC1 (stereo unspecified),12%
9,CC1=C(C#N)C(=O)NC(=O)/C1=C/c1ccc(-c2ccc(Cl)cc2Cl)o1,13.9%
10,CCc1ccccc1NC(=O)c1cc2nc(-c3cccs3)cc(C(F)(F)F)n2n1,23.3%
11,Nc1c(C(=O)Nc2ccccc2)nnn1Cc1ccc(F)cc1,3.54%
12,CN(Cc1ccccc1)C(=O)Cc1c(C(=O)O)n(C)c2ccccc12,12.8%
13,CCC(C)c1ccccc1NC(=O)CN(C)CC(=O)Nc1ccccc1SC (stereo unspecified),89.7% (active)
14,CS(=O)(=O)Nc1ccc(C(=O)Nc2ccc(Br)c(Cl)c2)cc1,11.7%
15,CN(C)CCCNC(=O)C(=O)Nc1ccccc1F,-6.25%
16,Oc1c(C(c2ccccc2Cl)N2CCOCC2)sc2nc(-c3ccco3)nn12 (stereo unspecified),11.9%
17,COc1ccc(C2CC(C(F)(F)F)n3nc(C(=O)Nc4cccc(C)c4)cc3N2)cc1OC (stereo unspecified),-3.27%
18,CC(C)CO/N=C1\C[C@@H](O)[C@@H](O)[C@@H]2[C@@H]3C(=O)N(C[C@@H]4CCCO4)C(=O)[C@@H]3CC[C@@H]12,-23%
19,COc1cccc(N2CCN(Cc3cccs3)CC2)c1,42.8%
20,CCOc1cc(CN2CCN(Cc3cccc(OC)c3)C(CCO)C2)ccc1O (stereo unspecified),-2.92%
21,O=C1NC(=S)N(Cc2ccco2)C(=O)/C1=C\c1ccc(N2CCOCC2)cc1,75.1% (active)
22,O=C(CC1(c2ccccc2F)CC(=O)N(C2CCCCC2)C1=O)N1CCOCC1 (stereo unspecified),-8.12%
23,CC(NC(=O)Cn1c(C2CC2)nc2ccccc21)C1CC2CCC1C2 (stereo unspecified),5%

row,Compound,inhibition
1,O=C(NNC(=O)c1ccccn1)NC12CC3CC(CC(C3)C1)C2,5.98%
2,O=C(O)CCC(C(=O)O)N1C(=O)/C(=C\c2ccco2)SC1=S (stereo unspecified),62.6% (active)
3,CC(=O)Oc1ccc(C(=O)N2CCN(Cc3ccc4c(c3)OCO4)CC2)cc1,-6.96%
4,O=C(Nc1ccc2nsnc2c1NC(=O)c1ccc2nsnc2c1)c1ccc2nsnc2c1,1.05%
5,CN1CCN(CCOCCOc2ccccc2Cl)CC1,53.8% (active)
6,O=C(NN1CCOCC1)c1cccc(F)c1,0.76%
7,Cc1ccc2c(c1)-c1c(cnn1CC(=O)NCc1ccccn1)CO2,-4%
8,Clc1cccc(CN2CCN(C3CCN(Cc4ccccc4)CC3)CC2)c1,23.2%
9,COc1ccc(C2C(C(C)=O)=C(C)N=c3s/c(=C\c4cc(C)n(-c5ccc(Cl)cc5)c4C)c(=O)n32)c(OC)c1 (stereo unspecified),0.25%
10,Cc1ccc2c(=O)c(CN3CCN(C)CC3)c(C)[nH]c2c1C,10%
11,N#Cc1c(-n2ncnc2-c2ccccc2)sc2c1CCCC2,-14.9%
12,CCOC(=O)c1c(NC(=O)COc2ccc(C)cc2Br)sc2c1CCC(C)C2 (stereo unspecified),14.2%
13,Cc1ccc(C(=O)Nc2cccc(C(=O)N/N=C/c3ccc(C#N)cc3)c2)cc1,2.24%
14,CN(CC(=O)Nc1ccccc1F)CC(=O)Nc1ccccc1Br,-2.33%
15,CN(C)CCN1C(=O)C(=O)/C(=C(\O)c2ccc(S(=O)(=O)N(C)C)cc2)C1c1ccc(C(C)(C)C)cc1 (stereo unspecified),13.9%
16,CN1CCN(c2nccnc2-c2cccc(C(=O)NCCO)c2)CC1,4.98%
17,COc1cc(CN2CCN(Cc3ccc(OC)c(OC)c3)CC2)cc(OC)c1,71.4% (active)
18,C[C@@H](OCc1ccccc1)[C@@H]1NC(=O)[C@H]2CN(Cc3ccc4ncccc4c3)CCN2C1=O,15.9%
19,O=C(CNCc1cccnc1)Nc1ccc(C(=O)N2CCCCC2)cc1,93.3% (active)
20,Cc1ccc(NC(=O)c2c(N)sc3c2CCCCC3)cc1,-9.3%
21,COc1cccc(-c2nc3cnccn3c2NC(C)(C)C)c1OC,-9.88%
22,COc1ccc(OCCn2ccnc2C)cc1,57.2% (active)
